Where “and” joins values, the source holds several entries; their conditions need not be identical. Equal values may be shown once. Records with an inconclusive call do not appear. A call without a number means that no potency is given here. Calls of active or inactive are those of the source. Unless noted, calls come from the whole dose curve; as a rule, active = well fitted curve in the direction sought with a large enough effect in the repeat runs; inconclusive = weak or mixed curves; inactive = no such curve, though single readings can be large; an effect the other way counts as inactive or inconclusive.
Experiments:
[1] = molecular target: Estrogen receptor beta (Homo sapiens) (UniProt Q92731); experiment: qHTS assay to identify small molecule antagonists of the estrogen receptor beta (ER-beta) signaling pathway (AID 1259378; active = well fitted inhibition curve with a large enough effect in the signal ratio in the repeat runs, not every such curve was filed as active; the % refers to the signal ratio)
In short: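 Antagonist mode: compounds added to beta-lactamase reporter HEK293T ER-beta-UAS cells stimulated with E2 (1nM final), 16 hr at 37C. LiveBLAzer B/G FRET substrate, 2 hours room temperature, fluorescence read-out.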

[2] = qHTS assay to identify small molecule agonists of the androgen receptor (AR) signaling pathway in the presence of an antagonist - cell viability counter screen (AID 1259379); note: nearly all actives have a fitted effect of over 25% in size; note: potency is the fitted concentration of half-maximal effect
In short: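 Cells: MDA-kb2 (MMTV-luc, AR and GR elements), 3,000/well, 5 hr settle. Added: nilutamide 3.0uM final, then compounds (15 conc.). Incubation: 16 hr, 37C, no CO2. Read-out: CellTiter-Fluor, 1 hr, fluorescence.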

[3] = qHTS assay to identify small molecule agonists of the estrogen receptor beta (ER-beta) signaling pathway - cell viability counter screen (AID 1259380); note: nearly all actives have a fitted effect of over 30% in size; note: potency is the fitted concentration of half-maximal effect
In short: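 HEK293T ER-beta-UAS-bla; 2% CS-FBS; 6 hr pre-plate, 16 hr cpd at 37C/5% CO2; LiveBLAzer read first, then CellTiter-Glo 30 min RT, luminescence.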

[4] = qHTS assay to identify small molecule antagonists of the estrogen receptor beta (ER-beta) signaling pathway - cell viability counter screen (AID 1259382);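 note: HEK293T cells carrying ER-beta-UAS-bla reporter stimulated with estradiol; series mostly up to about 92 µM; nearly all actives have a fitted effect of over 55% in size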
In short: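 Cells: ER-beta-UAS-bla HEK293T, 2,000/well, 2% CS-FBS, 6 hr settle. Cpd + E2 (1nM final), 16 hr, 37C/5% CO2. Bla FRET substrate 2 hr RT, then CellTiter-Glo 30 min RT, luminescence.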

[5] = molecular target: Estrogen receptor (Homo sapiens) (UniProt P03372); experiment: qHTS assay to identify small molecule agonists of the estrogen receptor alpha (ER-alpha) signaling pathway in the presence of an antagonist (AID 1259383; calls by dose curve; note: nearly all actives have a fitted effect of over 15% in size; note: potency is the fitted concentration of half-maximal effect; for activation: top concentration of the series differs between compounds)
In short: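 VM7Luc4E2, endog. ER-alpha + 4×ERE-luc; charcoal-stripped FBS, phenol red-free, 5 d; 24hr plating; +10.0nM ICI-182,780 (final); cpds 15 conc, 22hr, 37C/5% CO2; ONE-Glo luminescence.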

[6] = qHTS assay to identify small molecule agonists of the estrogen receptor alpha (ER-alpha) signaling pathway in the presence of an antagonist - cell viability counter screen (AID 1259386);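 note: cells exposed to compounds for 22 h at 37 °C before the viability read; nearly all actives have a fitted effect of over 30% in size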; note: potency is the fitted concentration of half-maximal effect
In short: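 VM7Luc4E2, stripped-serum pre-culture 5 d; 24hr plating; +ICI-182,780 10.0nM final; cpds 15 conc, 22hr, 37C/5% CO2; CellTiter-Fluor added at 21hr, fluorescence 1hr later.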

[7] = molecular target: Progesterone receptor (Homo sapiens) (UniProt P06401); experiment: qHTS assay to identify small molecule agonists of the progesterone receptor (PR) signaling pathway (AID 1346784; calls by dose curve; note: nearly all actives have a fitted effect of over 30% in size)
In short: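 Compounds were tested for PR agonism in HEK 293T cells bearing a beta-lactamase gene under UAS control. Treatment lasted 16 hr at 37C; signal came from fluorescence of a FRET substrate.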

[8] = molecular target: Progesterone receptor (Homo sapiens) (UniProt P06401); experiment: qHTS assay to identify small molecule antagonists of the progesterone receptor (PR) signaling pathway (AID 1346795; active = well fitted inhibition curve with a large enough effect in the signal ratio in the repeat runs, not every such curve was filed as active; the % refers to the signal ratio; note: potency is the fitted concentration of half-maximal effect)
In short: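 In HEK293T cells bearing the PR-UAS-bla reporter, compound effects on promegestone-driven (1 nM) beta-lactamase expression are assessed after 16 hr using a fluorescent FRET substrate incubated 2 hr at room temperature.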

[9] = qHTS assay to identify small molecule antagonists of the progesterone receptor (PR) signaling pathway - cell viability counter screen (AID 1346798); note: nearly all actives have a fitted effect of over 50% in size; note: potency is the fitted concentration of half-maximal effect
In short: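 Following a 4 hr attachment, PR-UAS-bla HEK293T cells in charcoal-stripped FBS medium were exposed to compounds with R5020 for 16 hr; CellTiter-Glo was added and luminescence read after 30 min at room temperature.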

[10] = qHTS assay to identify small molecule agonists of the progesterone receptor (PR) signaling pathway - cell viability counter screen (AID 1346799; calls by dose curve; note: nearly all actives have a fitted effect of over 45% in size)
In short: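 Here, 3,000 PR-UAS-bla HEK293T cells per well were treated with compounds for 16 hr after a 6 hr preincubation at 37C and 5% CO2; cell viability is the CellTiter-Glo luminescence signal.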

[11] = qHTS assay to identify small molecule antagonists of the TGF-beta/Smad signaling pathway - cell viability counter screen (AID 1346824); note: nearly all actives have a fitted effect of over 50% in size
In short: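 Cytotoxicity counter-screen run in the same wells as the beta-lactamase Smad reporter read: CellTiter-Glo luminescence after 30 min at room temperature. HEK 293T SBE-bla cells had 5 hr compound exposure at 37 C with TGF-beta1 (0.25 ng/mL stock).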

[12] = qHTS assay to identify small molecule agonists of the TGF-beta/Smad signaling pathway (AID 1346859; active = well fitted activation curve with a large enough effect in the signal ratio in the repeat runs, not every such curve was filed as active; the % refers to the signal ratio; note: series mostly up to about 77 µM)
In short: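 Each well held 4,000 SBE-bla HEK 293T cells incubated overnight before compound addition; 5 hr later the cleavable FRET substrate went on for 2 hr at room temperature, and fluorescence was read at two emissions.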

[13] = molecular target: Thyrotropin-releasing hormone receptor (Homo sapiens) (UniProt P34981); experiment: qHTS assay to identify small molecule antagonists of the thyrotropin-releasing hormone receptor (TRHR) signaling pathway (AID 1346877; active = well fitted inhibition curve with a large enough effect in the repeat runs, not every such curve was filed as active; note: potency is the fitted concentration of half-maximal effect)
In short: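 Intracellular calcium fluorescence, read kinetically every second over 3 min, reports TRH-evoked signalling in HEK293 cells carrying TRHR. Test compounds were added 5 min ahead of a 1 nM TRH challenge.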

[14] = molecular target: Thyrotropin-releasing hormone receptor (Homo sapiens) (UniProt P34981); experiment: qHTS assay to identify small molecule agonists of the thyrotropin-releasing hormone receptor (TRHR) signaling pathway (AID 1346891; calls by dose curve; note: series mostly up to about 58 µM)
In short: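 Screening of agonists relied on calcium signalling in HEK293 cells expressing human TRHR: dye loading 2 h at 37 °C preceded compound addition and a 3-min fluorescence time course.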

[15] = Human pregnane X receptor (PXR) small molecule agonists, qHTS cell viability counter screen (AID 1346977); note: nearly all actives have a fitted effect of over 50% in size; note: potency is the fitted concentration of half-maximal effect
In short: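 Tox21 qHTS format; PXR-Luc HepG2, 2,000/well, charcoal-stripped FBS 5%. Cpd exposure 24hr. Read: CellTiter-Fluor fluorescence, multiplexed with luciferase.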

[16] = molecular target: Estrogen receptor beta (Homo sapiens) (UniProt Q92731); experiment: qHTS assay to identify small molecule agonists of the estrogen receptor beta (ER-beta) signaling pathway (AID 1259377; active = well fitted activation curve with a large enough effect in the signal ratio in the repeat runs, not every such curve was filed as active; the % refers to the signal ratio; note: potency is the fitted concentration of half-maximal effect)
In short: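 Read-out: beta-lactamase FRET fluorescence. Cell line: ER-beta-UAS-bla HEK293T in 2% charcoal-stripped FBS. Exposure: 16 hr at 37C. Substrate step: 2 h at room temperature.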

[17] = qHTS assay to identify small molecule agonists or antagonists of the thyroid stimulating hormone receptor (TSHR) signaling pathway - wild type cell line counter screen (AID 1259384; calls by dose curve)
In short: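 Counter screen in untransfected Hek293: compounds (15-point titration, triplicate) plus phosphodiesterase inhibitor Ro20-1724 added after 18 h plating; 30 min RT. Intracellular cAMP via competitive d2/cryptate immunoassay, 1 h incubation.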

[18] = molecular target: Thyrotropin receptor (Homo sapiens) (UniProt P16473); experiment: qHTS assay to identify small molecule antagonists of the thyroid stimulating hormone receptor (TSHR) signaling pathway (AID 1259385; calls by dose curve; note: nearly all actives have a fitted effect of over 20% in size)
In short: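 Antagonist mode: compound-treated TSHR-expressing HEK293 cells were stimulated with 1.5 ng/mL TSH (final) in presence of Ro20-1724 for 30 min at RT. HTRF cAMP detection after 1 h; each compound tested at 15 concentrations, triplicate.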

[19] = qHTS assay to identify small molecule agonists of the TGF-beta/Smad signaling pathway - cell viability counter screen (AID 1346829); note: top concentration of the series differs between compounds; nearly all actives have a fitted effect of over 45% in size
In short: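 In parallel with the Smad reporter read, viability of HEK 293T cells stably carrying SBE-bla is quantified by ATP luminescence following 5 hr compound treatment.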

[20] = molecular target: Androgen receptor (Homo sapiens) (UniProt P10275); experiment: qHTS assay to identify small molecule agonists of the androgen receptor (AR) signaling pathway in the presence of an antagonist (AID 1259381; calls by dose curve; note: nearly all actives have a fitted effect of over 15% in size; note: potency is the fitted concentration of half-maximal effect)
In short: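 MDA-kb2 cells, 3,000/well, rested 5hr at 37C/0% CO2 → nilutamide 3.0uM final or buffer → compounds, 15 conc. → 16hr at 37C → ONE-Glo, 30min RT → luminescence.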

Chain of Progesterone receptor (Homo sapiens) (P06401 whole entry, looked up): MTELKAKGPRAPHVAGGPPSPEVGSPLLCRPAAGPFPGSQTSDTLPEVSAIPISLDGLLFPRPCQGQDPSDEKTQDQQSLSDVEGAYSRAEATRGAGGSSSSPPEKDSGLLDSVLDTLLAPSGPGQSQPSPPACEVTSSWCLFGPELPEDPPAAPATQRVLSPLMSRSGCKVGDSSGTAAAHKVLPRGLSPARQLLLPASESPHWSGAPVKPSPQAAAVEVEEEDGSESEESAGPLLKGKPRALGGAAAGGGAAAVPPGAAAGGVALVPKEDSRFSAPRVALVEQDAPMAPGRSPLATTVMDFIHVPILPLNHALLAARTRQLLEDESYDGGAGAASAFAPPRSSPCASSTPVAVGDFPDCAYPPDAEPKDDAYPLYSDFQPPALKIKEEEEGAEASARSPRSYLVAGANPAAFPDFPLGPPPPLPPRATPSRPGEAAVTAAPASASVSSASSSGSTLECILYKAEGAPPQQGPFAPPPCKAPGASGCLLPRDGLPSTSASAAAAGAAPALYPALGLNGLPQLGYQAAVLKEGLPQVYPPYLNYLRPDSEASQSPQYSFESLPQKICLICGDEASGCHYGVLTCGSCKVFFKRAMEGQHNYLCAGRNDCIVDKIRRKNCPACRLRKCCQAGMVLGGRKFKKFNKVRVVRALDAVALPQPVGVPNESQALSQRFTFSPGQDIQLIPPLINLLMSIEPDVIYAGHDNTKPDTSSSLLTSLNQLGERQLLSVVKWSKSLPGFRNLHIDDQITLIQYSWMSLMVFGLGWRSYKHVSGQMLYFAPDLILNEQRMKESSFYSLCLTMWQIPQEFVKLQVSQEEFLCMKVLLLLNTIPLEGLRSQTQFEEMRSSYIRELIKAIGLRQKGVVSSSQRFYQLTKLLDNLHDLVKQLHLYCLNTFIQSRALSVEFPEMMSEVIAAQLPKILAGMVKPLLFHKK
Chain of Estrogen receptor beta (Homo sapiens) (Q92731 whole entry, looked up): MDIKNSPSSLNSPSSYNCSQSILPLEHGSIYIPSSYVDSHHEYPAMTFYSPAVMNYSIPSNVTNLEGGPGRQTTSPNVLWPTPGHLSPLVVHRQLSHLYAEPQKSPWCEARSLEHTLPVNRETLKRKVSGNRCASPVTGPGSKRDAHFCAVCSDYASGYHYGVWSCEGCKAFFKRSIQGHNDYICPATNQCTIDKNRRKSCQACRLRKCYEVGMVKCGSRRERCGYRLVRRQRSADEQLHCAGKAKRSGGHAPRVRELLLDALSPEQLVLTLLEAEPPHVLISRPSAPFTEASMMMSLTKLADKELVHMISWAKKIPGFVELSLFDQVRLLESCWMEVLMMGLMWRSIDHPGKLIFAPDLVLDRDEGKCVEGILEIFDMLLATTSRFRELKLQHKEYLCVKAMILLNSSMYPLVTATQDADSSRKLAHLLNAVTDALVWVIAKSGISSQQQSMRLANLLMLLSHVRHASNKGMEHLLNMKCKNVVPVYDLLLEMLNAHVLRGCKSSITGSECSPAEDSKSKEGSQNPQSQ
Chain of Thyrotropin receptor (Homo sapiens) (P16473 whole entry, looked up): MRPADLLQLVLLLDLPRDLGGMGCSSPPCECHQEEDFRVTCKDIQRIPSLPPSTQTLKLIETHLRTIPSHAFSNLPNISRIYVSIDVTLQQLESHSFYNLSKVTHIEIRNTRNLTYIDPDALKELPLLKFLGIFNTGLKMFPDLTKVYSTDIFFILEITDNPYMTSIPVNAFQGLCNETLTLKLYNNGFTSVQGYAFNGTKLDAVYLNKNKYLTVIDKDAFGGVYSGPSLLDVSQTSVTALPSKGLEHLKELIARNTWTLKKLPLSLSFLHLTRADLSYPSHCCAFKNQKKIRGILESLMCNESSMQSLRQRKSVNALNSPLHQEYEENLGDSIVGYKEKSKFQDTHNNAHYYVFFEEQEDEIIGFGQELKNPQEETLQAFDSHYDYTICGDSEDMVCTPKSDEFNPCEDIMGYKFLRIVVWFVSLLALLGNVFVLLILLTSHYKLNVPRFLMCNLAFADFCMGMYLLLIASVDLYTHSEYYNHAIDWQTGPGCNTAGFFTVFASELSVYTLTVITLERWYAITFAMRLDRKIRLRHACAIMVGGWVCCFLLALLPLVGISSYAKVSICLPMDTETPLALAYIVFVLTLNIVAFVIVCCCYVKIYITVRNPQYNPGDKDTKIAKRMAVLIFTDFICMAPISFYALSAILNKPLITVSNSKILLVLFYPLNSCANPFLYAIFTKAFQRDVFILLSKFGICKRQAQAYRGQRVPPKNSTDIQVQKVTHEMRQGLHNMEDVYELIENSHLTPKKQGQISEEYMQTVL
Chain of Estrogen receptor (Homo sapiens) (P03372 whole entry, looked up): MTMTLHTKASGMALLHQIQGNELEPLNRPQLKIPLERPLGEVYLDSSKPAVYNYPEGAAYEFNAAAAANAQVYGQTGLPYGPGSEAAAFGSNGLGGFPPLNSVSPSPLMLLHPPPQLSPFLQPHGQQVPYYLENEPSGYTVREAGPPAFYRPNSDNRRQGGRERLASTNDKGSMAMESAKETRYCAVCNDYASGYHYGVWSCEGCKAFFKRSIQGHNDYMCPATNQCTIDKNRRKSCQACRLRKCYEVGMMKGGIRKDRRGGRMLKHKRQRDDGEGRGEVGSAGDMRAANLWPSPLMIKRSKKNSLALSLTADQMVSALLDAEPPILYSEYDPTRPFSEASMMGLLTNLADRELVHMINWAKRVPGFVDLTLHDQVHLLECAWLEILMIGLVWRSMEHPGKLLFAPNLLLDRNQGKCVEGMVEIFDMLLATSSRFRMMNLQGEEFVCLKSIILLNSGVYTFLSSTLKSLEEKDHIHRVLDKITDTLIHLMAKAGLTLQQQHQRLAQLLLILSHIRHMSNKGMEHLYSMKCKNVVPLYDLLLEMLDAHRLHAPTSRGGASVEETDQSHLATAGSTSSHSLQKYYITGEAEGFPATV
Chain of Androgen receptor (Homo sapiens) (P10275 whole entry, looked up): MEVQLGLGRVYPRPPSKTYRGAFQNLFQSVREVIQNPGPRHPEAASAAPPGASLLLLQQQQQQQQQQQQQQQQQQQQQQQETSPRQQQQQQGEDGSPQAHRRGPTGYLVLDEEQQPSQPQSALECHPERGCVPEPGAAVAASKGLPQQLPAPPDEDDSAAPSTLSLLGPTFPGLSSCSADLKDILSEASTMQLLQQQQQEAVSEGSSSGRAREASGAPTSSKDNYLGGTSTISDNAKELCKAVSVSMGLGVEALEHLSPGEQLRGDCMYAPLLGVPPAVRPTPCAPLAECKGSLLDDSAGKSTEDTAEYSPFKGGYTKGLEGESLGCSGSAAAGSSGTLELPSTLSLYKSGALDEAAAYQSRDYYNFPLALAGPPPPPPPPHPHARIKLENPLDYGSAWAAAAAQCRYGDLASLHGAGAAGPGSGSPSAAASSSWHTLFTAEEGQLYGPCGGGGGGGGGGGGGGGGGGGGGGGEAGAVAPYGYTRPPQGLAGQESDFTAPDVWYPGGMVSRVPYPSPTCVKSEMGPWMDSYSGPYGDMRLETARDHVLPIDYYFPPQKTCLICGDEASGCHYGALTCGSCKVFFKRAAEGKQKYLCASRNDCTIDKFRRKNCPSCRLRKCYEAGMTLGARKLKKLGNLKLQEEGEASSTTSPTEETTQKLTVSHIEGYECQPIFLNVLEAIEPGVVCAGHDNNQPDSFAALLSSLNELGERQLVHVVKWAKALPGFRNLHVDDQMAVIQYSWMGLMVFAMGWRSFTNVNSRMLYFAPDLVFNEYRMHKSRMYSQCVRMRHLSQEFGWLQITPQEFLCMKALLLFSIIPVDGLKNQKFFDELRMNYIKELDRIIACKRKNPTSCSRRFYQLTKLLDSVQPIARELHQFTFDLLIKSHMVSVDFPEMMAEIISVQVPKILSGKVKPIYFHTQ
Chain of Thyrotropin-releasing hormone receptor (Homo sapiens) (P34981 whole entry, looked up): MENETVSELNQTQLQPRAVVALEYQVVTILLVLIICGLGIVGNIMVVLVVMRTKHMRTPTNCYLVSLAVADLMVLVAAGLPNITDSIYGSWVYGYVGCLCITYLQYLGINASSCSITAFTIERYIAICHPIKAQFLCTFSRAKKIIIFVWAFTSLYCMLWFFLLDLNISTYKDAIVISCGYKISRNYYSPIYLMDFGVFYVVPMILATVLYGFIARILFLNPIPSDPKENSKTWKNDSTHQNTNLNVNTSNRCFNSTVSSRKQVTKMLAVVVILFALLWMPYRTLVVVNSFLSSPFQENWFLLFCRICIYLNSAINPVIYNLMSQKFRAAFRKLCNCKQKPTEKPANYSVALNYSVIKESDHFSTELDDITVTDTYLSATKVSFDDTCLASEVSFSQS

Structure (SMILES)	Potency [1]	Potency [2]	Potency [3]	Potency [4]	Potency [5]	Potency [6]	Potency [7]	Potency [8]	Potency [9]	Potency [10]	Potency [11]	outcome [12]	Potency [13]	outcome [14]	Potency [15]	Potency [16]	outcome [17]	Potency [18]	Potency [19]	Potency [20]
Nc1ccc2c(c1)Cc1ccccc1-2	inactive	inactive	inactive	inactive	inactive	inactive	inactive	6.08 µM (active)	inactive	inactive	inactive	inactive	inactive	inactive	inactive	–	–	–	–	–
O=S(=O)(c1ccccc1)c1ccccc1	inactive	inactive	–	inactive	–	inactive	inactive	–	–	inactive	inactive	inactive	inactive	inactive	inactive	inactive	inactive	inactive	–	–
O=[N+]([O-])c1cc(Cl)c(Cl)cc1Cl	inactive	–	inactive	inactive	–	inactive	inactive	inactive	inactive	inactive	inactive	inactive	–	–	inactive	inactive	–	–	inactive	–
Nc1ccccc1C(=O)OCC(O)CO (stereo not given)	–	inactive	inactive	inactive	inactive	inactive	inactive	–	–	inactive	inactive	inactive	inactive	inactive	inactive	–	inactive	inactive	inactive	inactive
CCC(=O)O[C@@H]1C=C2CCC3C(CCC4(C)C3CC[C@@H]4OC(=O)CC)C2CC1 (stereo not given in full)	–	inactive	–	inactive	0.531 µM (active)	–	–	inactive	inactive	–	inactive	inactive	inactive	inactive	inactive	0.298 µM (active)	inactive	–	inactive	0.188 µM (active)
CCOP(=S)(S)OCC	–	inactive	inactive	inactive	inactive	inactive	inactive	–	inactive	inactive	inactive	inactive	inactive	inactive	inactive	–	inactive	inactive	inactive	inactive
CN(C)c1ccc(N=O)cc1	–	43.4 µM (active) and 43.3 µM (active)	3.87 µM (active) and 15.4 µM (active)	–	–	68.8 µM (active) and 61.1 µM (active)	–	–	38.7 µM (active) and 48.6 µM (active)	inactive	inactive	inactive	inactive	inactive	44.7 µM (active) and 27.3 µM (active)	inactive	–	–	inactive	–
CNC(=O)Oc1cccc(N=CN(C)C)c1	inactive	–	inactive	inactive	inactive	inactive	inactive	inactive	–	–	inactive	inactive	inactive	inactive	inactive	–	inactive	inactive	inactive	–
NNCCO	inactive	inactive	inactive	inactive	–	–	inactive	–	inactive	inactive	inactive	inactive	–	–	inactive	–	inactive	inactive	inactive	–
CN(C)C(=O)Nc1cccc(OC(=O)NC(C)(C)C)c1	inactive	inactive	inactive	inactive	–	inactive	inactive	inactive	inactive	inactive	inactive	inactive	inactive	inactive	inactive	–	inactive	inactive	inactive	–
CC(Oc1cccc(Cl)c1)C(=O)O (stereo not given)	inactive	inactive	inactive	inactive	–	inactive	inactive	inactive	inactive	inactive	inactive	inactive	inactive	inactive	inactive	–	inactive	inactive	–	–
OCCCl	inactive	inactive	–	inactive	–	–	inactive	inactive	–	inactive	inactive	inactive	–	–	inactive	inactive	–	–	inactive	–
CCCCOC(=O)CCC(=O)OCCCC	inactive	inactive	–	inactive	–	–	inactive	inactive	inactive	inactive	inactive	inactive	inactive	inactive	inactive	inactive	inactive	inactive	inactive	–
C[C@@H]1C[C@@H]([C@H](O)CC2CC(=O)NC(=O)C2)C(=O)[C@@H](C)C1	–	inactive	–	inactive	–	inactive	inactive	–	–	inactive	inactive	inactive	inactive	inactive	342 nM (active) and 1.22 µM (active) and 1.19 µM (active)	inactive	inactive	inactive	inactive	–
CCC1CCC(=O)O1 (stereo not given)	inactive	inactive	inactive	inactive	–	–	inactive	inactive	inactive	inactive	inactive	inactive	inactive	inactive	inactive	–	inactive	inactive	inactive	–
CC(C)[C@@H](C(=O)O[C@@H](C#N)c1cccc(Oc2ccccc2)c1)c1ccc(Cl)cc1	–	inactive	–	inactive	–	inactive	–	–	inactive	–	inactive	inactive	–	–	inactive	inactive	inactive	inactive	–	–
O=CC=O	inactive	inactive	–	inactive	inactive	inactive	inactive	inactive	inactive	inactive	inactive	inactive	–	–	inactive	–	inactive	inactive	inactive	inactive
O=C1CC[C@@]2(O)[C@H]3Cc4ccc(O)c5c4[C@@]2(CCN3CC2CC2)[C@H]1O5	–	inactive	–	inactive	–	inactive	inactive	inactive	inactive	inactive	–	inactive	inactive	inactive	inactive	inactive	inactive	inactive	inactive	–
O=C1c2ccccc2C(=O)N1SC(Cl)(Cl)Cl	–	26.9 µM (active) and 27.3 µM (active)	–	inactive	–	inactive	inactive	inactive	inactive	inactive	–	inactive	33.3 µM (active)	inactive	39.8 µM (active) and 17.2 µM (active)	inactive	inactive	inactive	inactive	–

From PubChem BioAssay (Tox21)
